The list is not random: actives were taken first. Their share in the collection is about 3.8%.
PrPC surface inh: inhibitors of human cell surface prion protein PrPC. TR-FRET read-out. inhibition, % at 13.8 µM. hit rate 0.43% among 370,000. AID 720596; in the data active = inhibition above about 24%; also: 0% = median of the test wells and 100% = reference compound wells
PrP UTR inh: inhibition of PrP 5' UTR reporter expression; hit rate 0.35% among 340,000; AID 488862; inhibition, % (no concentration beside the values); cell-based PrP 5' UTR mRNA reporter, plate reader; in the data active = inhibition above about 52%; also: 0 = median of the neutral control wells
GDH-TPI counter-1: inhibits GDH-TPI coupling enzymes, artifact for Mtb FBA screen; GDH-TPI coupled enzyme counterscreen, NADH absorbance; inhibition, % at 4.8 µM; hit rate 1.2% among 360,000; AID 588335; in the data active = inhibition above about 30%;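 also: 0% = DMSO wells and 100% = wells lacking the enzyme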
Yp Topo-I inh: blocks Yersinia pestis topoisomerase I activity; activity, % at 10 µM; Y. pestis Topo-I cleavage product accumulation, plate reader; hit rate 0.064% among 360,000; in the data active = activity above about 50%, passing the limit was not always enough
Mtb FBA inh: Mtb fructose-bisphosphate aldolase inhibition | hit rate 2.3% among 360,000 | inhibition, % at 1 µM | AID 588726 | purified M. tuberculosis FBA, fluorescence read-out | P9WQA3;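 also: 0% = vehicle and 100% = reference inhibitor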
Target sequence (P9WQA3 whole entry, looked up): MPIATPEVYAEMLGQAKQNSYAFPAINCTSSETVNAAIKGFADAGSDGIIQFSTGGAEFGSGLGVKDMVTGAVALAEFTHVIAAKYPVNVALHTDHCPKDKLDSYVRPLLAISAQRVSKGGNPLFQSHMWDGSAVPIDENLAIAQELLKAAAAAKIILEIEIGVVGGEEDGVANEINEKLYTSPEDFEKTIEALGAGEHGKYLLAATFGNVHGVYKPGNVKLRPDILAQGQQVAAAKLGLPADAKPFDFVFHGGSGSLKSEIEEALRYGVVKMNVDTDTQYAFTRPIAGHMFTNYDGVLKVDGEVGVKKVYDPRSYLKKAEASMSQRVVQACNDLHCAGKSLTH
Mtb hypoxia inh: inhibitors of hypoxia-regulated fluorescent reporter in Mycobacterium tuberculosis. M. tuberculosis hypoxia-regulated fluorescent reporter, fluorescence. fluorescence inhibition, % (test concentration not listed). hit rate 0.1% among 300,000. AID 1159583; in the data active = fluorescence inhibition mostly above about 23%, no sharp cut-off; inactive = mostly below about 17%
Mtb FBA inh conf: Mtb FBA inhibition, confirmed. inhibition, % at 1 µM. shares compounds with Mtb FBA inh. hit rate 78% among 5,600. purified M. tuberculosis FBA, fluorescence read-out;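 also: 0% = vehicle wells and 100% = reference inhibitor wells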
GDH-TPI counter-2: inhibits GDH-TPI coupling enzymes, flagging Mtb FBA hits; GDH-TPI coupled enzyme counterscreen, fluorescence; inhibition, % at 1 µM; shares compounds with Mtb FBA inh; hit rate 81% among 5,600; in the data active = inhibition above about 10%
GDH-TPI dose: counter-screen for M. tuberculosis FBA inhibitors: GDH-TPI dose response | hit rate 79% among 170 | AID 652145 | IC50, µM | shares compounds with Mtb FBA inh | GDH-TPI coupled enzyme assay, fluorescence, artifact counterscreen; call rule not given here
The depositor's hits bear a star. Rule as the data show it, unless noted: active = inhibition above about 27%; inactive = the rest.

Cc1cc(N2CCCC2)nc2ccc(NC(=S)NC(C)C)cc12 was read as PrPC surface inh 10, PrP UTR inh -6, GDH-TPI counter-1 18, Yp Topo-I inh -7, Mtb FBA inh 31*, Mtb hypoxia inh -2, Mtb FBA inh conf 24 and GDH-TPI counter-2 16*.
For C=CCn1c(=NC(=O)c2ccc(S(=O)(=O)N3CCc4ccccc4C3)cc2)sc2cc(S(N)(=O)=O)ccc21 the results were PrPC surface inh -5, PrP UTR inh -9, GDH-TPI counter-1 26, Yp Topo-I inh 34, Mtb FBA inh 26 and Mtb hypoxia inh 8.
For COc1ccccc1-c1coc2c(CN3CCOCC3)c(O)ccc2c1=O the results were PrPC surface inh 4, PrP UTR inh -18, GDH-TPI counter-1 20, Yp Topo-I inh -3, Mtb FBA inh 73*, Mtb hypoxia inh -15, Mtb FBA inh conf 153* and GDH-TPI counter-2 124*.
For CCCc1cc(=O)n2[nH]cc(-c3ccc(Cl)cc3)c2n1 the results were PrPC surface inh 3, PrP UTR inh -13, GDH-TPI counter-1 9, Yp Topo-I inh -3, Mtb FBA inh 54*, Mtb hypoxia inh -1, Mtb FBA inh conf -11 and GDH-TPI counter-2 -11.
O=C(Nc1ccc(C=Cc2nc3ccccc3o2)cc1)c1cccc(C(F)(F)F)c1 was read as Mtb hypoxia inh 5.
Screening CCN1/C(=C/c2ccc3cc(C)cc(C)c3[n+]2CC)Sc2cc(C)ccc21 returned PrPC surface inh -6, PrP UTR inh 1, GDH-TPI counter-1 0, Yp Topo-I inh -6 and Mtb FBA inh 0.
Cc1cc(C(=O)COC(=O)c2ccc3c(c2)OCO3)c(C)n1Cc1cccs1 was read as PrPC surface inh 0, PrP UTR inh -51, GDH-TPI counter-1 3, Yp Topo-I inh 8, Mtb FBA inh -1 and Mtb hypoxia inh 1.
Screening O=C(O)c1ccc2c(c1)-c1nc3ccccc3n1C2=O returned PrPC surface inh -3, PrP UTR inh -15, GDH-TPI counter-1 -1, Yp Topo-I inh 5, Mtb FBA inh 51*, Mtb hypoxia inh 2, Mtb FBA inh conf 44* and GDH-TPI counter-2 36*.
Cc1c(C=NNc2ccc(C(=O)O)cc2)c2ccccc2n1C was read as Mtb hypoxia inh 1.
For C/C=C/C(=O)Nc1cccc(C2=NOC3(C2)C[C@@H](C(N)=O)N(C(=O)c2cc([N+](=O)[O-])cc([N+](=O)[O-])c2)C3)c1 (stereo partly specified) the results were PrPC surface inh -47, PrP UTR inh -24, GDH-TPI counter-1 -3, Yp Topo-I inh -13 and Mtb FBA inh -2.
COCc1cc(=O)n2[nH]c(-c3ccc(C)cc3)cc2n1 was read as PrPC surface inh 3, PrP UTR inh -34, GDH-TPI counter-1 3, Yp Topo-I inh -4, Mtb FBA inh 35*, Mtb hypoxia inh 4, Mtb FBA inh conf 152* and GDH-TPI counter-2 108*.
For O=C(COc1ccc2ccc(=O)oc2c1)NCCN1CCOCC1 the results were PrPC surface inh -11, GDH-TPI counter-1 25, Yp Topo-I inh -2, Mtb FBA inh 27*, Mtb FBA inh conf 123* and GDH-TPI counter-2 95*.
Screening COc1cc2c(C#N)c(N3CCCCC3)nc(N)c2c(N)n1 returned PrPC surface inh -2, PrP UTR inh 7, GDH-TPI counter-1 19, Yp Topo-I inh -5, Mtb FBA inh 4 and Mtb hypoxia inh -6.
For CCN(CC)CCCNc1cc(C(F)(F)F)c(C#N)c2nc3ccccc3n12 the results were PrPC surface inh -1, GDH-TPI counter-1 -4, Yp Topo-I inh -5, Mtb FBA inh 14 and Mtb hypoxia inh 3.
CC(=NNC(=O)c1cc(-c2cccc(OC(C)C)c2)nc2ccccc12)c1cccnc1 was read as Mtb hypoxia inh 0.
For Cc1cc(C)c2nc(N=C(N)NC(=O)c3ccccc3)nc(C)c2c1 the results were Mtb hypoxia inh 17.
Screening CCOc1ccc(C=C2SC(=S)N(C(C(=O)O)c3ccccc3)C2=O)cc1OCC (stereo unspecified) returned Mtb hypoxia inh -3.
`Clc1ccc(/C=C\c2nccc3c2[nH]c2ccccc23)cc1` gave PrPC surface inh 0, PrP UTR inh -20, GDH-TPI counter-1 6, Yp Topo-I inh -2, Mtb FBA inh 54*, Mtb hypoxia inh 12, Mtb FBA inh conf 55* and GDH-TPI counter-2 41*.
O=C(O)c1cccc(NN=Cc2ccc(-c3ccccc3)cc2)c1 was read as Mtb hypoxia inh 4.
Screening CCN(CC)c1ccc(C=NN2CCN(c3ccccc3OC)CC2)cc1 returned Mtb hypoxia inh 10.
`O=S(=O)(Nc1cccc(-c2cn3cccnc3n2)c1)c1ccc(F)cc1` gave PrPC surface inh 6, PrP UTR inh -3, GDH-TPI counter-1 27, Yp Topo-I inh 4, Mtb FBA inh 38*, Mtb FBA inh conf 83* and GDH-TPI counter-2 81*.
Screening CCOC(=O)c1cc(C(=O)c2cc(Cl)ccc2O)coc1=N returned PrPC surface inh 5, PrP UTR inh -41, GDH-TPI counter-1 11, Yp Topo-I inh 5, Mtb FBA inh 9 and Mtb hypoxia inh 6.
For COc1cc2cncc(Cc3ccccc3)c2cc1O the results were PrPC surface inh -1, PrP UTR inh -33, GDH-TPI counter-1 15, Yp Topo-I inh 5, Mtb FBA inh 58*, Mtb hypoxia inh 5, Mtb FBA inh conf 85* and GDH-TPI counter-2 78*.
O=C(NC1CC1)c1ccc2c(c1)N(Cc1ccc(Cl)cc1)CCS2 was read as PrPC surface inh -5, PrP UTR inh -9, GDH-TPI counter-1 7, Yp Topo-I inh 33, Mtb FBA inh 106*, Mtb FBA inh conf 54* and GDH-TPI counter-2 48*.
Screening CN(C)/C=N/c1nc2nccc(-c3cccnc3)n2n1 returned PrPC surface inh -3, PrP UTR inh -14, GDH-TPI counter-1 1, Yp Topo-I inh -12, Mtb FBA inh 27*, Mtb FBA inh conf 152* and GDH-TPI counter-2 107*.
Screening CCN1CCSc2ccc(C(=O)NCc3cccc(Br)c3)cc21 returned PrPC surface inh 3, PrP UTR inh 3, GDH-TPI counter-1 6, Yp Topo-I inh 18, Mtb FBA inh 40*, Mtb hypoxia inh 2, Mtb FBA inh conf 107* and GDH-TPI counter-2 82*.

Bioassay records from PubChem.
